The results in this text go back to PubChem BioAssay (Tox21).

Structures are written as SMILES. Results filed as inconclusive are left out. A call without a number means that no potency is given here. A number with no mark means an inactive call. Active and inactive are the calls of the source. Calls come from the whole dose curve; as a rule, active = well fitted cell-killing curve with a large enough effect in the repeat runs; inconclusive = weak or mixed curves, or effect the other way; inactive = flat fitted curve, though single readings scatter.

The assay in a line: qHTS assay to identify small molecule antagonists of the androgen receptor (AR) signaling pathway using the MDA cell line in the presence of 0.5 nM R1881 - cell viability counter screen (AID 1259242). Note: nearly all actives have a fitted effect of over 45% in size. The conditions noted are these: MDA-kb2 viability, CellTiter-Fluor protease fluorescence, 16 h; series mostly up to 92.4 µM. From the text: U.S. Tox21 Program National Center for Advancing Translational Sciences [NCATS] NIH Chemical Genomics Center [NCGC] U.S. Environmental Protection Agency [EPA] National Institutes of Environmental Health Sciences [NIEHS] National Toxicology Program [NTP] U.S. Food and Drug Administration [FDA] Tox21 Assay Overview: Androgen receptor (AR) is an important member of the nuclear receptor family. Its signaling plays a critical role in AR-dependent prostate cancer and other androgen related diseases. Considerable attention has been given in the past decades to develop methods to study and screen for the environmental chemicals that have the potential to interfere with metabolic homeostasis, reproduction, developmental and behavioral functions. Therefore AR binding assay for screening androgen antagonists can be used to identify potential endocrine disruptors. MDA-kb2 cells (from ATCC, deposited by Wilson et al.) were used to screen for AR inhibitors against Tox21 compound libraries. These cells are human breast carcinoma cells that were stably transfected with a luciferase reporter gene under control of the MMTV promoter that contains response elements for both androgen receptor (AR) and glucocorticoid receptor (GR). The current screening for identification of AR inhibitors against Tox21 libraries used lower concentration of (0.5 nM) R1881 as a stimulator. The cytotoxicity of the Tox21 compound libraries against MDA-kb2 cell line was tested by measuring live-cell protease activity using CellTiter-Fluor assay in the same wells.
Tox21 Assay Protocol Summary: MDA-kb2 cells (cells cultured without CO2) were dispensed at 3,000 cells/well in 4 uL of culture medium into white wall/solid-bottom 1536-well plates (Corning Life Sciences, Corning, NY) using a Multidrop Combi (ThermoFisher Scientific, Waltham, MA) dispenser. After the assay plates were incubated at a 37C and 0% CO2 for 5 hr, 23 nL of compounds dissolved in DMSO, positive controls or DMSO only was transferred to the assay plate by a Pintool station (Kalypsys, San Diego, CA). The transfer of compounds was followed by the addition of 1 uL of 0.5 nM (final concentration) agonist (R1881)/culture medium using a Flying Reagent Dispenser (FRD, Aurora Discovery, San Diego, CA). The plates were incubated at 37C and 0% CO2 for 16 hr. For cytotoxicity assay, 1 uL of CellTiter-Fluor reagent (Promega Corporation, Madison, WI) was added to each well using the FRD and after 30 min incubation at 37C and 0% CO2, The fluorescence intensity was measured using ViewLux plate reader (PerkinElmer, Shelton, CT).
Take `CN(C)c1ccc(/C=C/c2ccc([N+](=O)[O-])cc2)cc1`: the viability change, negative = cytotoxic was 4% [at 8.39 µM].
Regarding `OCCN1CCN(CCCN2c3ccccc3C=Cc3ccccc32)CC1`, the Potency entry was “inactive”.
Same read-out and setting: then `CC(C)(C)Cl`, with “inactive”; and `COc1cc2nc(N(C)CCCNC(=O)C3CCCO3)nc(N)c2cc1OC` (stereo not given), with “inactive”.
The same measure, in the same setting: then `CN(Cc1ccc(C(C)(C)C)cc1)Cc1cccc2ccccc12`, with “inactive”; and `Cc1ccc(C(C)OC(=O)C2(C)CCC(C(=O)O)C2(C)C)cc1` (stereo not given), with “inactive”.
The same measure, in the same setting: then `CN1CCC(=C2c3ccccc3Sc3ccccc32)CC1`, with “inactive”.
For `CC1=CC[C@H](C(C)C)C=C1`, the Potency entry is “inactive”.
Same read-out and setting: then `CC(C)(CO)[N+](=O)[O-]`, with “inactive”; and `COC(C)OC`, with “inactive”.
Same read-out and setting: then `CNC(=O)CN(CCN(CCN(CC(=O)[O-])CC(=O)NC)CC(=O)[O-])CC(=O)[O-].O.[Gd+3]`, with “inactive”; and `O=S(c1cc(Cl)cc(Cl)c1O)c1cc(Cl)cc(Cl)c1O`, with “inactive”.
Same read-out and setting: then `O=C(O)C(S)C(S)C(=O)O` (stereo not given), with “inactive”.
Take `O=C(O)c1ccccc1Cl`: the Potency entry was “inactive”.
For the molecule `O=C1c2ccccc2S(=O)(=O)N1CCCCN1CCN(c2ncccn2)CC1`, the Potency entry is “inactive”.
Still for that read-out and setting: then `CCO[C@H](Cc1ccc(OCCc2ccc(OS(C)(=O)=O)cc2)cc1)C(=O)O`, with “inactive”.
Regarding `C[C@@H]1C[C@H]2O[C@@]3(O[C@@H]2C(C)(C)O)[C@H](O)[C@@]2(C)[C@@H]4CC[C@H]5C(C)(C)[C@@H](O[C@@H]6OC[C@@H](O)[C@H](O)[C@H]6O)CC[C@@]56C[C@@]46CC[C@]2(C)[C@@H]13`, the Potency result was “inactive”.
On to `CCOC(=O)C(=O)CCc1ccccc1`, for which the Potency entry was “inactive”.
On the same count and under the same terms, then `CCCCCCCCCCCC(=O)OC[C@@H](O)[C@H]1OC[C@H](OCCO)[C@H]1OCCO`, with “inactive”; and `CCCCCCc1ccc(-c2ccc(C#N)cc2)cc1`, with “inactive”.
Still for that read-out and setting: then `O=C(OCCc1ccccc1)c1ccccc1`, with “inactive”.
As to `CCCCC(CC)COC(=O)COc1ccc(Cl)cc1Cl` (stereo not given), the Potency entry is “inactive”.
Same read-out and setting: then `CCOC(=O)C1=C[C@]2(CC)CCCN3CCc4c(n1c1ccccc41)[C@@H]32`, with “inactive”; and `CC(C)Nc1ccc(NC(C)C)c2c1C(=O)c1ccccc1C2=O`, with “inactive”.
As to `CCCCC1=NC2(CCCC2)C(=O)N1Cc1ccc(-c2ccccc2-c2nn[nH]n2)cc1`, the Potency entry is “inactive”.
Turning to `C[N+]1(CC2COC(c3ccccc3)(C3CCCCC3)O2)CCCCC1` (stereo not given), the Potency result is “inactive”.
As for `CC1(c2ccccc2)OC(C(=O)O)=CC1=O` (stereo not given), the Potency result was “inactive”.
In the case of `COc1ccc(-c2nc3ccc(C4=NNC(=O)CC4C)cc3[nH]2)cc1` (stereo not given), the Potency result is “inactive”.
On the same count and under the same terms, then `O=C(Nc1ccc(S(=O)(=O)N2CCOCC2)cc1)c1cc(Cl)ccc1NS(=O)(=O)c1ccc(Cl)s1`, with “inactive”; and `NS(=O)(=O)c1ccc(N2CCCCS2(=O)=O)cc1`, with “inactive”.
As to `O=C1CCCCCCCCCCCC(=O)OCCO1`, the Potency result is “inactive”.
Take `O=S(=O)(Oc1ccc(Cl)cc1)c1ccccc1`: the Potency entry is “inactive”.
For `C/C(=C(\CCOP(=O)(O)O)SC(=O)c1ccccc1)N(C=O)Cc1cnc(C)nc1N`, the viability change, negative = cytotoxic was 2.34% [at 8.39 µM].
Still for that read-out and setting: then `NCC(=O)O`, with -5.8% [at 19 µM].
Take `CC(=O)OC[C@H]1O[C@@H](n2ncc(=O)[nH]c2=O)[C@H](OC(C)=O)[C@@H]1OC(C)=O`: the Potency result is “inactive”.
Regarding `CC(C)Cc1ccc(C(C)C(=O)OCc2ccccn2)cc1` (stereo not given), the Potency result was “inactive”.
With `C=CC1CC2C=CC1C2` (stereo not given), the Potency result was “inactive”.
As for `O=C(O)c1nc(Cl)c(Cl)c(Cl)c1Cl`, the Potency result was “inactive”.
Still for that read-out and setting: then `CCOc1ccc(N)c([N+](=O)[O-])c1`, with “inactive”; and `Cc1cc(C(=O)O)ccc1[N+](=O)[O-]`, with “inactive”.
